In PubChem BioAssay:
Activity calls are given as the source filed them.

The molecules below were run against Luciferin 4-monooxygenase (Photinus pyralis) (UniProt P08659) (assay: inhibition of purified Photinus pyralis luciferase – biochemical, luminescence, purified enzyme, 2006 set, primary screen (AID 1141;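 further: cell-free assay with purified firefly luciferase at 100 ng per well in PBS; test concentration not given here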)). Details: purified firefly luciferase, SteadyGlo luminescence, 30 min; higher = more signal, called active from +8 up or from −8 down.
Chain of Luciferin 4-monooxygenase (Photinus pyralis) (P08659 whole entry, looked up): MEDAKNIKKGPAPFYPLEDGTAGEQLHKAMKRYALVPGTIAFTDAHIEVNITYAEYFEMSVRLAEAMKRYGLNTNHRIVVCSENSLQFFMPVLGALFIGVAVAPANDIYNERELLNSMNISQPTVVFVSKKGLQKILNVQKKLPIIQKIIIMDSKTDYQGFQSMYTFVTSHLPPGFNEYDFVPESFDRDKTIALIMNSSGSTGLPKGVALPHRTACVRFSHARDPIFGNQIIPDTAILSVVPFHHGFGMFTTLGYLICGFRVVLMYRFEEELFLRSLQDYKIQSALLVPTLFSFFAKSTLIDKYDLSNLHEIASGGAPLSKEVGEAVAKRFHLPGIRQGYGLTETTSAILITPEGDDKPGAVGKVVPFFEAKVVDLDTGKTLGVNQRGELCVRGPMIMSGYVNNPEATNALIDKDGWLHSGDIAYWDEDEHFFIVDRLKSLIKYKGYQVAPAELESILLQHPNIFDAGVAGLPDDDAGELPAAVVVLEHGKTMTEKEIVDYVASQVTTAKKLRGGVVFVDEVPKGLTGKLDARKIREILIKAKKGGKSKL

z-score, inactive:
O=C1C2C=CC(C(O)C(c3ccccc3)c3ccccc3)N(Nc3ccc([N+](=O)[O-])cc3)C2C(=O)N1c1ccccc1 (stereo not drawn) 1.66
CO[C@H]1COC(=O)[C@H](CCSC)NC(=O)CC=C[C@@H](C)COC(=O)[C@@H](OCc2ccccc2)C=C[C@@H]1C -1.12
CCC(=O)[C@]12O[C@@]3([C@@H]4C(=O)OCC[C@@H]41)N(Cc1ccccc1)C(C)=C(C(=O)OC)[C@@H](c1ccccc1)N3C2=O -1.36
COC(=O)[C@@]1(Cc2ccc(OC)cc2)[C@H]2c3cc(C(=O)N(C)C)n(CCc4ccc(OC)c(Br)c4)c3C[C@H]2CN1C(=O)c1ccccc1 0.253
C#CCCCON=C1C[C@@H](O)[C@@H](O)[C@@H]2[C@@H]3C(=O)N(Cc4ccc5c(c4)OCO5)C(=O)[C@@H]3CC[C@H]12 0.975
COC(=O)c1c(CC[C@@H](CO)NC(=O)N[C@H](Cn2cc(-c3cncn3C)nn2)C(C)C)oc(C(C)=O)c1C(=O)OC -0.263
CCOC(=O)C1=CC[C@@H](c2ccc(-c3ccc(OCc4ccccc4)cc3)c(OC)c2)N(S(=O)(=O)c2ccc(C)cc2)[C@H]1c1ccccc1 -3.26

z-score, active:
[N-]=[N+]=NCc1ccccc1C[C@@]1(C(=O)O)N=C(c2ccc(OCCCO)cc2)O[C@@H]1c1ccccc1N=[N+]=[N-] -8.1
